Screens: PubChem BioAssay, National Center for Advancing Translational Sciences (NCATS)
Sampled rows, rich in hits. Any-hit rate of the full collection: about 12%.
BAZ2B block = inhibitors of human BAZ2B bromodomain; Q9UIF8; AlphaScreen BAZ2B-H3K14Ac peptide displacement; Potency, µM (top dose mostly 114 µM), for inactives: at the top dose activity change, negative = inhibition, usual class: inhibitors; actives 4.4% (n = 360,000); AID 504333; note: potency is the fitted concentration of half-maximal effect; % is set by controls: 0 for no effect and ±100 for the full control effect; nearly all actives have a fitted effect of over 60% in size
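AlphaScreen displacement of biotin-H3(5-23)K14Ac peptide (50 nM final) from BAZ2B (50 nM final) in PBS pH 7.4, 0.01% Tween-20; complex preformed 30 min RT, then compounds (top 110 uM) 30 min RT, beads 20 min dark.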
PLK1 PBD inh = blocks phosphopeptide binding to human PLK1 polo-box domain. AID 720504. actives 2.8% (n = 360,000). Plk1 PBD binding of FITC phosphopeptide, fluorescence polarization. Potency, µM, for the others: max response, negative = inhibition, most hits filed as inhibitors; note: potency is the fitted concentration of half-maximal effect; series mostly up to about 57 µM; % is set by controls: 0 for no effect and ±100 for the full control effect; nearly all actives have a fitted effect of over 65% in size
G9a block = G9a (human) methyltransferase inhibition; Q96KQ7; G9a H3K9 monomethylation, AlphaScreen, 2 h; Potency, µM (top dose mostly 102 µM), without a hit: at the top dose activity, negative = inhibition, usual class: inhibitors; actives 8.8% (n = 350,000); AID 504332; note: potency is the fitted concentration of half-maximal effect; % is set by controls: 0 for no effect and ±100 for the full control effect; nearly all actives have a fitted effect of over 75% in size
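Methyltransferase reactions run at room temperature for 2 h (20 nM enzyme, 500 nM biotin-H3K9 peptide, 20 uM SAM) after a 15 min compound preincubation; product detected by AlphaScreen beads and anti-H3K9me1 antibody.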
JMJD2A Tudor = inhibitors of human JMJD2A Tudor domain | actives 4.4% (n = 390,000) | Potency, µM (doses to about 114 µM), for the others: at the top dose activity change, negative = inhibition, usual class: inhibitors | AlphaScreen JMJD2A-Tudor / H3K4me3 peptide binding | O75164 | AID 504339; note: potency is the fitted concentration of half-maximal effect; % is set by controls: 0 for no effect and ±100 for the full control effect; nearly all actives have a fitted effect of over 50% in size
PI5P4K alpha inh = PI5P4K alpha (human) kinase inhibition | P48426 | PI5P4Kalpha enzyme, ADP-Glo luminescence, 60 min; hits give low values | max response, % | actives 1.2% (n = 330,000); active = max response of -50% or lower; inconclusive = between -30% and -50%; inactive = -30% or higher; note: value at the top dose of about 77 µM; % is set by controls: 0 for no effect and ±100 for the full control effect
Target sequence (P48426 whole entry, looked up): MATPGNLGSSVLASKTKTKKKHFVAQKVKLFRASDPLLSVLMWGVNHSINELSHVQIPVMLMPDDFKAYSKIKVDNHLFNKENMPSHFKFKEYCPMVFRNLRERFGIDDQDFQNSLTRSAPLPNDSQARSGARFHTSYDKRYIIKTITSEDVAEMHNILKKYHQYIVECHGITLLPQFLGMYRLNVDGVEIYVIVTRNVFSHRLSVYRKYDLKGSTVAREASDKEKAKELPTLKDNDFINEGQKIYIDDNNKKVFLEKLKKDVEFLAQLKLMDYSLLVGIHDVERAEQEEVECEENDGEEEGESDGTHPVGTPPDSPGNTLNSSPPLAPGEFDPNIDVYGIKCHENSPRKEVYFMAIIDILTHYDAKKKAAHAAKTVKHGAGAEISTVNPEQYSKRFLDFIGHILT
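ADP-Glo luminescence end-point after a 60 min room-temperature kinase reaction. PI5P4Kalpha and substrate in HEPES pH 7.4 buffer with EGTA, 0.1% CHAPS and 5% DMSO; ATP at 5 microM final.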
HP1b chromo inh = HP1-beta chromodomain-methylated histone interaction inhibition | actives 0.56% (n = 390,000) | P83916 | AlphaScreen HP1-beta / biotin-H3K9me3 peptide binding | Potency, µM (titrated, usually from 114 µM), inactives show at the highest dose activity change, negative = inhibition, most hits filed as inhibitors; note: potency is the fitted concentration of half-maximal effect; nearly all actives have a fitted effect of over 70% in size
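AlphaScreen: HP1-beta (50 nM) preformed 30 min with biotin-H3(1-18)K9me3 peptide (50 nM) in PBS pH 7.4, 0.01% Tween-20. Compound added for 30 min at RT, then streptavidin donor/nickel chelate acceptor beads (10 ug/mL) for 30 min.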
* hit, by the source's call; ? = inconclusive; nt = not tested or not shown; ! = not confirmed by another sample; [ ] = remark or other dose. Unless noted, calls come from the whole dose curve; as a rule, active = well fitted curve in the direction sought with a large enough effect; inconclusive = small, poorly fitted or top-dose-only effect, or another doubt; inactive = no such curve, though single readings can be large; an effect the other way counts as inactive or inconclusive.

SMILES	BAZ2B block	PLK1 PBD inh	G9a block	JMJD2A Tudor	PI5P4K alpha inh	HP1b chromo inh
CN(C)c1ccc(CNCCC(Cc2ccccc2)c2ccco2)cc1 (stereo unspecified)	22µM*	0%	22µM*	20µM*	-1	?
O=C(O)c1cc(=O)cc(C(=O)O)[nH]1	-38%	-11%	1.7µM*!	-10%	nt	44%
Cn1cccc1/C=C1\SC(=S)N(CC(=O)O)C1=O	-34%	30%	-20%[59 µM]	-17%	4	4%
O=C(O)CCCCC1CCSS1 (stereo unspecified)	1µM*	-21%	1.8µM*	-21%	1	18%
CCC(C)C(NC(=O)c1ccccc1)C(=O)Nc1ccc(S(=O)(=O)Nc2cc(C)nc(C)n2)cc1 (stereo unspecified)	10%	-16%	?	-6%	3	20%
O=C(O)CN1CCNCCN(CC(=O)O)CCNCC1	nt	-1%	nt	-7%	2	56%
Cc1ccc(CN2C(=O)CSC2c2ccc(F)cc2)cc1 (stereo unspecified)	5%	-4%	38%	15%	0	72%
Cc1ccc(C(=O)CSC2=C(C#N)C(c3ccco3)C3=C(CC(C)(C)CC3=O)N2)cc1 (stereo unspecified)	?	-16%	40µM*	?	-7	2%
C#CCOCCOCCOCCNc1nc(N2CCN(C(=O)[C@H](Cc3ccc(O)cc3)n3cc([C@@H](N)C(C)CC)nn3)CC2)nc(N2CCN(C(=O)[C@H](CCCCN)n3cc([C@@H](N)CC(C)C)nn3)CC2)n1 (stereo partly specified)	79µM*	nt	-131%[59 µM]	nt	nt	nt
CN(CC(=O)Nc1ccc(S(=O)(=O)N2CCOCC2)cc1)Cc1ccc(F)cc1	7%	2%	?	-3%	-9	55%
Cc1ccc(NC(=O)C2CCN(c3nc4ccccc4[nH]3)CC2)cc1Cl	-11%	nt	7%[59 µM]	-27%	nt	11%[57 µM]
COc1ccc(/C=N/Nc2snc(SC)c2C#N)cc1OC	45µM*	4%	-11%[0.0925 µM]	?	-1	-33%
COc1ccc(O)c(-c2cc(-c3ccccc3Cl)[nH]n2)c1	?	-1%	nt	?	25	-1%
O=C1C(=Cc2cn(-c3ccccc3)nc2-c2ccc(OCc3ccccc3F)cc2)SC(=S)N1CCS(=O)(=O)O	nt	9.5µM*	nt	nt	-79*	nt
COc1cc2ncnc(NCc3ccc(C)o3)c2cc1OC	-31%	-9%	?	-34%	0	9%
CC(C)(C)C(=O)NNc1nc(-c2ccccc2)c2cc(Br)ccc2n1	-27%	-12%	12%[59 µM]	-13%	1	7%
COc1ccc(CC(=O)OCC(=O)NCc2ccco2)cc1OC	8%	-2%	50µM*	-6%	2	37%
Cc1nn(Cc2ccc(Cl)cc2)c(C)c1NC(=O)c1cc(-c2ccc3c(c2)OCO3)on1	-8%	2%	-27%	-4%	nt	22%
O=C1CC(=O)CC(c2ccco2)C1	-28%	-9%	-41%[12.7 µM]	-27%	0	5%
COc1ccc(OC)c(CN2CCN(CCCc3ccccc3)C(CCO)C2)c1 (stereo unspecified)	-5%	-5%	-5%	-28%	-1	22%
S=C(NNc1ccnc2cc(Cl)ccc12)Nc1ccc(Cl)cc1Cl	?	?	?	?	-16	?
CCOc1ccc(N2C(=O)CC(NCCc3ccc(S(N)(=O)=O)cc3)C2=O)cc1 (stereo unspecified)	4%	-3%	25µM*	-11%	-10	45%
Cc1ccc(C)c(-n2c(-c3ccncc3)n[nH]c2=S)c1	-20%	-12%	16µM*	11µM*	0	27%
O=c1[nH]c(Nc2ccc(F)cc2)cc2ccccc12	-10%	-29%	11µM*	-14%	nt	10%
